Compound activity (PubChem BioAssay)
ATXN2 expr inh: Primary qHTS for Inhibitors of ATXN expression; HEK-293 ATXN2-luciferase reporter, luminescence, 24 h; Potency, µM (series often up to 57 µM), without a hit: at the top dose activity change, negative = inhibition, actives largely listed as inhibitors; hit rate 0.72% among 360,000; AID 1745845, 2022; further: on the % scale 0 is the no-effect control and ±100 the full control effect; nearly all actives have a fitted effect of over 55% in size
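ATXN2-luciferase reporter cells (luciferase flanked by upstream and downstream ATXN2 gene portions) were treated 24 h at 37 °C with compounds at up to 57 uM. SteadyGlo luminescence gave expression; GF-AFC fluorescence gave viability.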
Gal4-VP16 FLuc: VP16 counterscreen qHTS for inhibitors of ROR gamma transcriptional activity; AID 2546, 2010; Potency, µM (doses to about 53.6 µM), for the others: at the top dose activity, negative = inhibition, hits mostly inhibitors; Drosophila S2 Gal4-VP16 UAS-luciferase, luminescence, 20 h; hit rate 3.5% among 310,000;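 further: Gal4-VP16 expression switched on by copper sulfate through the metallothionein promoter; on the % scale 0 is the no-effect control and ±100 the full control effect; nearly all actives have a fitted effect of over 50% in size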
TGFb SMAD3 inh: qHTS for Inhibitors of TGF-b; hit rate 1.2% among 410,000; AID 588855, 2011; HepG2 CAGA-GFP TGF-b/SMAD3 reporter, GFP fluorescence, 18 h; TGF-beta stimulated, 500 pg/mL final; Potency, µM (titrated, usually from 46.1 µM), for the others: at the top dose activity, negative = inhibition, most hits filed as inhibitors; further: on the % scale 0 is the no-effect control and ±100 the full control effect; nearly all actives have a fitted effect of over 65% in size
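Inhibition of TGF-beta-driven CAGA-GFP reporter expression in HEPG2 cells is measured by cellular GFP fluorescence after 18 h stimulation with 500 pg/mL recombinant TGF-beta in 1% FBS medium at 37 degrees C.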
S2 tox: Viability Counterscreen for Primary qHTS for Inhibitors of ATXN expression; S2 cells (HEK-293 line with an ATXN2-luciferase reporter) viability, CellTiter-Fluor protease fluorescence, 24 h; Potency, µM (titrated, usually from 56.7 µM), hits mostly cytotoxic; hit rate 0.49% among 400,000; further: nearly all actives have a fitted effect of over 40% in size
RORgamma inh: qHTS for inhibitors of ROR gamma transcriptional activity. Nuclear receptor ROR-gamma (Mus musculus), P51450. Drosophila S2 Gal4-RORgamma UAS-luciferase reporter, 20 h. Potency, µM (doses to about 53.6 µM), inactives show at the highest dose activity change, negative = inhibition, actives largely listed as inhibitors. hit rate 5.4% among 310,000. AID 2551, 2010; further: on the % scale 0 is the no-effect control and ±100 the full control effect; nearly all actives have a fitted effect of over 60% in size
Target sequence (P51450 whole entry, looked up, the tested form may be a part): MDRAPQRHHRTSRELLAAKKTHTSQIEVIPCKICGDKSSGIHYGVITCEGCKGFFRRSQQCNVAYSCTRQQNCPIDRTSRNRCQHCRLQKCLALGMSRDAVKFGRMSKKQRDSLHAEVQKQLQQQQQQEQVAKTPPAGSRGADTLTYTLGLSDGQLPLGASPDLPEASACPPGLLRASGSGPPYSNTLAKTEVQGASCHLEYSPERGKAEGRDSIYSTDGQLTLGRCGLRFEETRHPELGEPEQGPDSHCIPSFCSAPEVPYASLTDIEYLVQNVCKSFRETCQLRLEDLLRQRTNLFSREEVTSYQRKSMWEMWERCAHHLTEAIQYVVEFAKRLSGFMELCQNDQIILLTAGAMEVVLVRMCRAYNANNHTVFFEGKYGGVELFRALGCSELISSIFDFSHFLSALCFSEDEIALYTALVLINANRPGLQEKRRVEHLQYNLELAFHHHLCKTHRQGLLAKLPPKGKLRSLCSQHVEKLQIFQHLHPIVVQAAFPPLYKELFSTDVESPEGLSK
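Luciferase reporter read in Schneider cells carrying Gal4-RORγ (mouse) and UAS-Photinus luciferase; cells given compound 1 h before 700 uM copper sulfate induction, then incubated 20 h at ambient temperature.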
HepG2 tox: qHTS for Inhibitors of TGF-b: Cytotox Counterscreen | HepG2 CAGA-GFP viability, ATP luminescence, 18 h | Potency, µM (doses to about 46.1 µM), for the others: top-dose activity change, negative = cytotoxicity, usual class: cytotoxic | hit rate 0.76% among 410,000 | AID 588856, 2011
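HepG2 CAGA-GFP cells (1000/well, DMEM with 1% FBS) received compound, then TGF-beta at 500 pg/mL final, and were incubated 18 hours at 37 degrees C. Viability was read by CellTiter-Glo luminescence. Media-only wells were set as complete cell-killing and DMSO as no toxicity.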
* = called active by the depositor; i = inactive; ? = inconclusive; nt = not tested or not shown; ! = a repeat was not active; [ ] = dose if it differs, or a comment. Shown are actives, neighbours in structure and some others; about 6.3% of the full set was active somewhere. The call rests on the fitted dose curve; in most records, active means well fitted curve in the direction sought with a large enough effect; inconclusive means small, poorly fitted or top-dose-only effect, or another doubt; inactive means no such curve, though single readings can be large; an effect the other way counts as inactive or inconclusive. Potency means the concentration at half of the fitted maximal effect.

SMILES	ATXN2 expr inh	Gal4-VP16 FLuc	TGFb SMAD3 inh	S2 tox	RORgamma inh	HepG2 tox
CCCn1c(NC(=O)c2ccc(Br)cc2)nc2ccccc21	4%	1.3µM*	7%	i	1µM*	-6%
CC(=O)Nc1ccc(-c2ccnc3c2CC(C)(C(=O)NCc2cccc(Cl)c2)O3)cc1 (configuration not stated)	-21%	nt	14%	i	nt	6%
Cc1cc(Br)ccc1NC(=O)COC(=O)c1ccccc1OCC(=O)N(C)C	nt	nt	-8%	nt	nt	1%
Cc1ccccc1NC(=O)CSc1nc(-c2cccs2)nc2cc(=O)[nH]n12	nt	nt	-1%	nt	nt	4%
O=C(NCc1cccc(Cl)c1)c1cc(COc2ccc3ncccc3c2)on1	?	10µM*	?	?	-71%	-21%
CC(C)[C@@H]1Cc2[nH]c(=S)[nH]c(=O)c2[C@H](CCc2ccccc2)O1	-5%	nt	nt	i	nt	nt
Cc1nc(SCC(=O)c2cccc([N+](=O)[O-])c2)n[nH]1	2%	?	19%	i	13µM*	20%
CN(C)CCCNC(=S)NCC(c1ccc(Cl)cc1Cl)c1c[nH]c2ccccc12 (configuration not stated)	25µM*	?	?	?	?	-159%
CC#CCOCC/C=C1/c2ccccc2C(OC)C1C (configuration not stated)	nt	-1%[10 µM]	nt	nt	-1%[10 µM]	nt
CCc1ccc(N/C(SCc2cccc(F)c2)=C(/C#N)C(=O)NCc2ccco2)cc1	1%	6.3µM*	-24%	i	1.6µM*	-11%
O=C(CCN1CCc2ccccc2C1)c1ccc2c(c1)OCCO2	-5%	4.5µM*	?	i	3.2µM*	7.1µM*
O=C(CCn1c(=S)[nH]c2cc3c(cc2c1=O)OCO3)N1CCc2ccccc2C1	nt	-12%	nt	nt	-13%	nt
Clc1ccc(Cn2c(CN3CCCC3)nc3ccccc32)cc1	?	7.1µM*	nt	?	2µM*!	nt
COc1cc(OC)c(NC(=O)Cn2c(SCc3ccccc3F)nc3cccnc32)cc1Cl	nt	nt	-9%	nt	nt	-15%
CN(C1CCCCC1)S(=O)(=O)c1ccc2c(c1)c(=O)c(C(=O)NCCc1ccccc1)cn2C	2%	nt	1%	i	nt	9%
NNC(=O)CNC(=O)c1ccccc1F	-3%	1%	-15%	i	?	-21%
Cc1c(C(=O)NN)sc(=S)n1C	-25%	-14%	5%	i	11%	-18%
O=C(NC1CCCCCC1)C1CCC(CNS(=O)(=O)c2cccc3cccnc23)CC1 (configuration not stated)	nt	nt	3%	nt	nt	-23%
CCCCOc1ccc(S(=O)(=O)Nc2ccc(-c3ccc(N4CCCCC4)nn3)cc2)cc1	12%	nt	?	i	nt	-22%
CC(C)Cn1c(S(=O)(=O)O)nc2ccccc21	-3%	?	-20%	i	-24%	4%
N#CCCn1c(=O)c(-c2cc(F)cc(F)c2)nc2cnc(Oc3cccc(Cl)c3)nc21	nt	2%	nt	nt	30%	nt
CC(OC(=O)Cc1ccccc1[N+](=O)[O-])C(=O)NC(=O)NC1CCCCC1 (configuration not stated)	0%	nt	?	i	nt	9%
Fc1ccc(NC(=S)NCc2ccccc2Cl)cc1	6%	14µM*	?	i	7.1µM*	-48%
CCc1c(CN2CCN(c3ccc(F)cc3)CC2)csc1C	nt	nt	-18%	nt	nt	-33%
O=C(CNC(=O)c1ccccc1F)c1ccccc1	-18%	?	?	i	11µM*	-11%
SMILES	ATXN2 expr inh	Gal4-VP16 FLuc	TGFb SMAD3 inh	S2 tox	RORgamma inh	HepG2 tox
CCc1ccc(C(=O)Nc2nc3ccccc3[nH]2)cc1	5µM*	4µM*	-13%	i	2.2µM*	-62%
S=C(NCCc1ccccc1)N/N=C/c1cccs1	nt	nt	?	i	nt	-23%
Cc1ccc(C(=O)NC(=S)Nc2cccnc2Cl)cc1	23%	?	-2%	i	5µM*	-18%
CCOC(=O)Cc1csc(NC(=O)CSc2nnc(-c3ccc(C)cc3)o2)n1	-7%	?	-8%	i	11µM*	-3%
Cn1nnnc1Sc1ncnc2scc(-c3ccccc3C(F)(F)F)c12	?	nt	?	?	nt	-16%
COc1cc(CNS(=O)(=O)c2ccc3c(c2)CC(C)N3C(C)=O)cc(OC)c1OC (configuration not stated)	-4%	22µM*	-18%	i	29%	0%
O=C(Nc1nc2ccccc2[nH]1)c1ccc(F)cc1	?	5.6µM*	-14%	i	2.8µM*	-36%
COc1ccc2c(C)cc(SCC(=O)Nc3nsc(-c4ccccc4C)n3)nc2c1	nt	nt	-4%	nt	nt	-14%
CC(C)NC(=O)C1(C)CCN1Cc1cccc(C#N)c1 (configuration not stated)	11%	nt	1%	i	nt	0%
CCCCCn1c(=N)c(S(=O)(=O)c2ccc(C)cc2)cc2c(=O)n3cc(C)ccc3nc21	1%	nt	27%	i	nt	-3%
CCOC(=O)c1ccc(NC(=S)NCCc2ccc(OC)c(OC)c2)cc1	-15%	?	-43%	i	10µM*	-37%
Cc1ccc2c(Cl)c(C)c(N3CCCCC3)nc2n1	0%	?	5%	i	4µM*	-42%
COc1ccc([N+](=O)[O-])cc1Nc1c2ccccc2nc2ccccc12	?	?	?	?	?	-46%
Cc1ccc(C(=O)NC2CCCCCCC2)c(Cl)c1	nt	8.9µM*	3%	?	7.1µM*	-47%
CCc1nc2ccccc2n1CC1CC1(Cl)Cl (configuration not stated)	-15%	-2%[10 µM]	14%	i	7.1µM*	-45%
COCc1cc(OC)nc(-c2csc(C)n2)n1	nt	-23%	-16%	i	11µM*	3%
COc1ccc(/C=C/C(=O)OCCC(C)C)cc1	nt	9%	nt	nt	38%	nt
CC(C)Nc1ccc(Nc2ccnc3cc4ccccc4cc23)cc1	?	?	?	nt	?	11µM*
COc1ccc2oc(=O)c(-c3nc4ccccc4o3)cc2c1	52%	2%	394%	i	4%	-23%
COC(=O)c1sccc1NC(=O)Nc1cccc(C)c1	nt	-6%	-2%	?	18%	-5%
